Assay outcomes as filed in PubChem.
This is a sample that favours compounds with a hit; in the whole collection about 21% have one here.
CHX counter – counter-screen for Shiga toxin inhibitors: cycloheximide protein synthesis inhibition; AID 2314; cell reporter, cycloheximide protein synthesis inhibition counterscreen; actives 12% (n = 300,000); max response, %; in the data active means max response mostly above about 13%, no sharp cut-off; inactive means mostly below about 14%; further: read at 38.3 µM for the half of the compounds with a filed dose
Pf growth 96h – P. falciparum growth inhibition at 96 hour, primary screen for plastid delayed-death inhibitors; P. falciparum luciferase reporter growth, 96 h; Potency, µM (series often up to 28.7 µM), usual class: inhibitors; actives 6.9% (n = 320,000)
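Erythrocytes infected with luciferase-expressing P. falciparum were dispensed at 2% hematocrit and 0.05% parasitemia (final), then incubated with compounds 96 hours at 37 C in 5% CO2. Luminescence after detection reagent addition reported growth.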
Pf growth 48h – P. falciparum growth inhibition at 48 hours (one generation); actives 5.9% (n = 310,000); P. falciparum luciferase growth in erythrocytes, 48 h; Potency, µM (series often up to 28.7 µM), usual class: inhibitors
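Read-out is firefly luciferase luminescence from an integrated reporter in P. falciparum, so falling signal marks reduced parasite growth. Infected erythrocytes were at 2% hematocrit and 0.1% parasitemia (final) in Albumax-supplemented RPMI 1640.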
Shiga inhibitor – Shiga toxin inhibition. actives 9.2% (n = 290,000). Vero cells, Shiga toxin protein synthesis inhibition reporter. inhibition, % at 38.7 µM; in the data active means inhibition mostly above about 28%, no sharp cut-off; inactive means mostly below about 43%
Hits are given with their value; i = inactive; ? = inconclusive; nt = not tested or not shown; [ ] = dose if it differs, or a comment. Unless noted, the call rests on the fitted dose curve; in most records, active means well fitted inhibition curve with a large enough effect; inconclusive means small, poorly fitted or top-dose-only effect, or another doubt; inactive means no such curve, though single readings can be large or run the other way.

SMILES	CHX counter	Pf growth 96h	Pf growth 48h	Shiga inhibitor
COc1ccccc1CCC(=O)Nc1nc2ccccc2[nH]1	40	nt	i	69
Cc1cccc(C)c1NC(=O)C(=O)NCC1CCCN1S(=O)(=O)c1cccs1 (stereo not drawn)	nt	i	i	nt
Cc1nc(NC(=O)C2CC2)sc1C(=O)Nc1ccccc1Cl	33	i	i	i
COc1cc(-c2nc(C(=O)NC3CCN(Cc4ccccc4)CC3)cc3c2[nH]c2ccccc23)cc(OC)c1OC	i	2.08µM	?	i
CCC(C)N(C(=O)Cn1cnc2c1c(=O)n(C)c(=O)n2C)C1CCS(=O)(=O)C1 (stereo not drawn)	nt	i	i	nt
CCCN(CCC)C(=O)c1oc2ccccc2c1NC(=O)Cc1cccc(OC)c1	i	i	?	i
COc1ccc(NC(=O)CN2CCN(C3c4ccccc4-c4ccccc43)CC2)cc1	57	?	?	42
N#Cc1ccccc1OCC(=O)NCC1(N2CCCCC2)CCCCC1	i	i	3.3µM	i
Oc1[nH]c2ccccc2c1N=NC(=S)NCCc1ccccc1	i	i	i	i
Cc1cc(-c2nn(-c3ccccc3F)cc2CN2CCC(O)CC2)c(C)s1	i	?	?	i
O=C1CCC(=O)N1CCc1c[nH]c2ccccc12	i	i	?	i
CCC1CCC(C(=O)NC(C(=O)Nc2ccc3c(c2)OCCO3)C(C)C)CC1 (stereo not drawn)	i	9.3µM	nt	i
CCN(CC)c1ccc(/C=N/NC(=O)c2cccc(S(=O)(=O)Nc3ccccc3OC)c2)c(O)c1	i	12µM	9.3µM	i
O=[N+]([O-])c1ccc2nc(CN3CCCCC3)[nH]c2c1	i	i	i	i
CCOCCCNC(=O)C1CCN(c2cc(C)nc3c(-c4ccc(OC)c(OC)c4)c(C)nn23)CC1	i	i	4.15µM	i
Cc1ccccc1OCC(=O)NCc1ccccc1	i	3.7µM	i	i
CCOC(=O)N1CCN(S(=O)(=O)c2ccc(C(=O)N(CCN(C)C)c3nc4ccc(Cl)cc4s3)cc2)CC1	27	i	i	110
Cc1ccc(-c2ccc(SCC(=O)NC3CCCC3)nn2)cc1	i	i	i	i
CCc1nc2ccccc2c(C(=O)OCC(=O)N(CC(C)C)c2c(N)n(Cc3ccccc3)c(=O)[nH]c2=O)c1C	nt	9.3µM	12µM	nt
CN(C)c1ccc(C(=S)N2CCN(c3ccc([N+](=O)[O-])cc3)CC2)cc1	i	i	i	i
O=C(CNC(=S)N(Cc1ccccc1Cl)C1CCCC1)NCCCN1CCOCC1	i	i	10µM	i
COc1ccc(F)cc1S(=O)(=O)N1CCN(C(=O)c2ccco2)CC1	i	10.4µM	i	i
COC(=O)c1[nH]c2cccc(OC)c2c1NC(=O)CN1CCN(c2cccc(OC)c2)C(C)C1 (stereo not drawn)	i	i	?	i
Cc1cc(C)c(C(=O)CN2C(=O)C(=O)N(C3CCCC3)C2=O)cc1C	nt	i	i	nt
Cc1cc(N2CCN(c3ccccn3)CC2)n2cc(-c3ccccc3)nc2n1	i	6.57µM	13.1µM	i
SMILES	CHX counter	Pf growth 96h	Pf growth 48h	Shiga inhibitor
O=C(/C=C/c1cccc(Cl)c1)NCCc1ccccc1	65	i	i	107
NC(=O)C1CCN(c2nc(-c3ccc(C(F)(F)F)cc3)cs2)CC1	nt	i	?	nt
Cn1ncc(Cl)c1C(=O)NNC(=O)Nc1cccc2ccccc12	i	?	i	i
N/C(=N\OC(=O)/C=C/c1ccccc1)c1ccccn1	20	i	i	i
Cn1c(SCC(=O)NCCN2C(=O)CSC2=O)nnc1-c1ccccc1	i	i	i	i
Cc1c(Cl)cccc1NC(=O)NN1CCN(C)CC1	i	i	i	i
COc1ccc(N(CC(=O)Nc2ccc(C)c(F)c2)S(=O)(=O)c2c(C)noc2C)cc1	i	?	13µM	i
Cc1ccc(S(=O)(=O)/N=C(/c2ccccc2)N2CCOCC2)c(C)c1	i	5.9µM	i[1.15 µM]	i
O=C(N/N=C/c1ccco1)c1ccc(Br)o1	25	i	i	67
O=C(CSc1ccc(F)cc1)Nc1ccc(Br)cc1	47	i[5.75 µM]	i	67
CCOc1ccc(C(=O)NCCN2CCOCC2)cc1	i	i	i	i
COC(=O)c1cc(OC)c(OC)cc1N1C(=O)CC(C)(C)CC1=O	i	i	i	i
N/C(=N\OC(=O)COc1cc(Cl)c(Cl)cc1Cl)c1ccccn1	39.5	i	i	90.6
O=C(N/N=C/c1ccoc1)c1ccc([N+](=O)[O-])cc1	i	i	i	i
COC(=O)Nc1ccc(OC)c(OC)c1	i	i	i	i
Cc1noc(C)c1S(=O)(=O)NCc1cccc(Cl)c1	nt	?	i	nt
COC(=O)c1cc(NC(=O)Cc2cccs2)cc(C(=O)OC)c1	i	i	i	i
CC(=O)N(CCN(C)C)c1nc2cc3c(cc2s1)OCCO3	30.8	i	i	65.6
O=C(COC(=O)Cc1ccccc1[N+](=O)[O-])NCc1ccccc1Cl	i	i	i	i
CCS(=O)(=O)c1cc([N+](=O)[O-])c(Sc2ccccc2NC(C)=O)s1	14.4	i	i	i
O=S(=O)(Nc1cccc(-n2cnnn2)c1)c1ccccc1F	i	i	i	i
CCN1C(Nc2ccccc2)=NC[C@@H]1CC(C)C	i	i	i	i
CN(C)C(CNc1ncccn1)c1ccccc1 (stereo not drawn)	i	i	i	i
Cc1ccc(/C=N/NC(=O)c2cccs2)s1	52	i	i	85
O=C(/C=C/c1ccccn1)c1cc(Br)ccc1O	i	i	?	i
SMILES	CHX counter	Pf growth 96h	Pf growth 48h	Shiga inhibitor
CCN(CCCNC(=O)CN(C)S(=O)(=O)c1cccc2nsnc12)c1cccc(C)c1	i	8.28µM	?	i
CC(=O)c1ccc(S(=O)(=O)N2CCC3(CC2)CC(=O)c2ccccc2O3)cc1	nt	?	i	nt
O=C(Cc1ccc(Cl)cc1)NNC(=S)NC(=O)c1cccs1	i	i	i	34.1
COc1cccc(-c2ccc(NC(=O)C3CCCN(CCCn4nc(C)cc4C)C3)cc2)c1 (stereo not drawn)	i	i	?	i
COc1cccc(C2CCCN2Cc2nc(-c3cnccn3)no2)c1 (stereo not drawn)	i	i	13µM	i
CCCCC(=O)NC(=S)Nc1nnn(CCC)n1	i	?	i	i
N=c1c(C(=O)NCC2CCCO2)cc2c(=O)n3ccccc3nc2n1Cc1cccnc1 (stereo not drawn)	i	nt	i	i
CC(=O)c1ccc(Nc2ccc([N+](=O)[O-])c3nonc23)cc1	21	i	i	nt
O=C(CCCC1=NS(=O)(=O)c2ccccc2N1)NCCc1ccc(Cl)cc1	i	i	i	i
Cc1ccc(-n2c(CCC(=O)O)ccc2-c2cccs2)cc1C	7.9	i	i	i
N/C(=N\c1nc2ccccc2o1)NC(=O)c1cccc(Br)c1	i	i	i	i
COc1cc(C)ccc1OCCOc1ccccc1Cl	31	i	i	61
O=C(CS(=O)(=O)Cc1ccccc1)N1CCc2ccccc2C1	16	i	i	i
COC(=O)c1cc(Cn2nc(C(=O)O)c3ccccc3c2=O)oc1C	i	?	i	i
COCCc1ncc(CN2CCC(C(=O)Nc3ccc(-n4cccn4)cc3)CC2)cn1	i	i	?	i
COc1cc2c(cc1OC)C(c1ccccc1[N+](=O)[O-])N(C(C)=O)CC2 (stereo not drawn)	i	i	?	nt
COCc1cc(Sc2ccc(OC)cc2)nc(-c2ccccc2)n1	i	?	?	i
COc1ccc(-c2csc(NC(=O)CSc3n[nH]c(C)n3)n2)cc1	31	i	i	108
O=C1c2ccccc2NC(c2ccc([N+](=O)[O-])cc2)N1O (stereo not drawn)	i	i	?	i
COc1ccc(S(=O)(=O)N2CCCCCC2)cc1C(=O)N(C)CC(=O)Nc1cc(C)ccc1C	i	?	i	i
O=C(NCCNCC(O)COc1ccc(O)cc1)N1CCOCC1 (stereo not drawn)	nt	6.75µM	i	nt
